Source: PubChem BioAssay
A selection: hits, their analogues and other compounds. The true share with any hit is near 10%.
GLA inh pH 4.5: qHTS Assay for Inhibitors of Human alpha-Galactosidase at pH 4.5; activity change, negative = inhibition, % at 105 µM; Alpha-galactosidase A (Homo sapiens), P06280; purified enzyme, 4-MU-alpha-Gal fluorescence, pH 4.5; 230,000 tested, under 10 active; AID 1467, 2008;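 further: 0% = full activity with enzyme and -100% = basal without enzyme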
HPGD inh: qHTS Assay for Inhibitors of HPGD (15-Hydroxyprostaglandin Dehydrogenase); 150,000 compounds, 4.3% hits; AID 894, 2007; 15-hydroxyprostaglandin dehydrogenase [NAD(+)] (Homo sapiens), P15428; purified HPGD, NADH fluorescence kinetic, PGE2 substrate; Potency, µM, for inactives: top-dose activity change, negative = inhibition, hits mostly inhibitors; active means well fitted inhibition curve with a large enough effect, not every such curve was filed as active; inconclusive means small, poorly fitted or top-dose-only effect, or another doubt; inactive means no such curve, though single readings can be large or run the other way; further: potency means the concentration at half of the fitted maximal effect
Target sequence (P15428 whole entry, looked up): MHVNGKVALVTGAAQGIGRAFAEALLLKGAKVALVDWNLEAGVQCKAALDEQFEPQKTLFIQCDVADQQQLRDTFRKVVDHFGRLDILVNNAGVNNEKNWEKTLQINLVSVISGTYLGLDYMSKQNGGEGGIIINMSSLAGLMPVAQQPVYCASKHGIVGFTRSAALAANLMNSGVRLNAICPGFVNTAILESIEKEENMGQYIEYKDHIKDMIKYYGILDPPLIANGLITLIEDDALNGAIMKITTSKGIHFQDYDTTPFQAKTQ
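20 nM HPGD preincubated 15 min at room temperature with compound in 50 mM Tris-HCl pH 8, 0.01% Tween 20. Started with 1 mM NAD+ and 30 uM prostaglandin E2; NADH fluorescence (360/450 nm) read 5 times over 30-s intervals, last minus first.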
ALDH1A1 inh: qHTS Assay for Inhibitors of Aldehyde Dehydrogenase 1 (ALDH1A1). Aldehyde dehydrogenase 1A1 (Homo sapiens), P00352. Purified ALDH1A1, NADH fluorescence, propionaldehyde substrate. Potency, µM (series often up to 75.3 µM), for the others: at the top dose activity, negative = inhibition, hits mostly inhibitors. 220,000 compounds, 7.3% hits. AID 1030, 2008; active means well fitted inhibition curve with a large enough effect, not every such curve was filed as active; inconclusive means small, poorly fitted or top-dose-only effect, or another doubt; inactive means no such curve, though single readings can be large or run the other way;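 further: potency means the concentration at half of the fitted maximal effect; plate controls were no enzyme wells and a reference inhibitor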
ALOX12 inhib: qHTS Assay for Inhibitors of 12-hLO (12-human lipoxygenase); Polyunsaturated fatty acid lipoxygenase ALOX12 (Homo sapiens), P18054; purified 12-hLO, xylenol orange hydroperoxide absorbance; Potency, µM (series often up to 57.1 µM), for inactives: top-dose activity change, negative = inhibition, usual class: inhibitors; 150,000 compounds, 0.12% hits; AID 1452, 2008; further: potency means the concentration at half of the fitted maximal effect; nearly all actives have a fitted effect of over 55% in size
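Purified human 12hLO (150 nM), preincubated 15 min with compound, then 40 uM arachidonic acid for 30 min, room temperature, Hepes pH 7.0 with 0.01% Triton X-100. Hydroperoxide detected by ferrous iron/xylenol orange; 573/405 nm absorbance ratio gives reaction progress.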
GLA spleen mod: qHTS Assay for Inhibitors and Activators of Human alpha-Galactosidase From Spleen Homogenate. 240,000 compounds, 0.008% hits. Alpha-galactosidase A (Homo sapiens), P06280. AID 2107, 2009. Potency, µM (titrated, usually from 80 µM), inactives show at the highest dose activity change, negative = inhibition, usual class: inhibitors. human spleen homogenate, 4MU-alpha-Gal fluorescence, 40 min;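 further: potency means the concentration at half of the fitted maximal effect; 0% = enzyme with vehicle and -100% = no enzyme basal signal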
Target sequence (P06280 32-429 limits assumed): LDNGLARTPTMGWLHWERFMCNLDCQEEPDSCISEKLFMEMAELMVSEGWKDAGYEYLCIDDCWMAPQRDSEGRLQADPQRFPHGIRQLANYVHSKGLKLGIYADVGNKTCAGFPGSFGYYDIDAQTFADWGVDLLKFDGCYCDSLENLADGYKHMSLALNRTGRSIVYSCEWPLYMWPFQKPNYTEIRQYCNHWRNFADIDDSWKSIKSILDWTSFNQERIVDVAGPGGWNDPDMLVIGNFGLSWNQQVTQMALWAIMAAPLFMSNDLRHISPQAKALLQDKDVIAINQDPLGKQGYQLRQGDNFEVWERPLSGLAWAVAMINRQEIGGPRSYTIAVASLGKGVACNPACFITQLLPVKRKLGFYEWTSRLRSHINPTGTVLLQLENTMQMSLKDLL
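Inhibition or activation of alpha-galactosidase in human spleen homogenate is scored by 4-MU fluorescence after 40 min at 37C, pH 5.0, with 1 mM substrate. AC50s come from concentration-response fitted to the Hill equation.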
PNC inhibitor: High Content Assay for Compounds that inhibit the Assembly of the Perinucleolar Compartment; PC3M PTB-GFP, PNC prevalence imaging, 16 h; hits give low values; activity change (PNC), negative = inhibition, % at 10 µM; 140,000 compounds, 3.1% hits;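 active means readout at or below -70, meaning at least 70% loss of cells showing the perinucleolar compartment, a nuclear body marking cancer cells; inconclusive means readout between -30 and a set limit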;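 further: plate controls were DMSO wells for no effect and camptothecin positive control wells for full effect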
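Compounds are pinned in duplicate onto adhered PC3M cells stably expressing GFP-tagged PTB and incubated 16 h at 37 C. Cells are then fixed, nuclei stained with Hoechst, and PNC-positive cells counted.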
Numbers without * were called inactive; ? = inconclusive; / = not tested or not shown; [ ] = remark or other dose. Unless noted, the call rests on the fitted dose curve; in most records, active means well fitted curve in the direction sought with a large enough effect; inconclusive means small, poorly fitted or top-dose-only effect, or another doubt; inactive means no such curve, though single readings can be large; an effect the other way counts as inactive or inconclusive. Unless noted, on the % scale 0 is the no-effect control and ±100 the full control effect.

SMILES	GLA inh pH 4.5	HPGD inh	ALDH1A1 inh	ALOX12 inhib	GLA spleen mod	PNC inhibitor
CC1CCN(c2c(NCC3CCC(C(=O)N4CCc5ccccc5C4)CC3)c(=O)c2=O)CC1 (stereo not given)	1	2.5µM*	-2%	-1%	1%	25
CC/C(=N/NC(=O)c1ccc(Br)o1)c1ccc(Cl)cc1	7	-14%	0%	0%	1%	?
Cc1cc(C)nc(SCC(=O)Nc2ncccn2)n1	-1	-6%	5%	-1%	-25%	17
CCc1cccc(CC)c1NC(=O)CSc1nc2ccc(N3C(=O)C4C5C=CC(C5)C4C3=O)cc2s1 (stereo not given)	-4	8.9µM*	?	6%	-8%	0
O=C(Nc1ccccc1)N1CCCC2(CCN(C(=O)c3csnn3)CC2)C1	/	0%	2%	4%	3%	/
O=[N+]([O-])c1cc(/C=N/O)ccc1Sc1ccccc1	-3	25µM*	?	-15%	-13%	20
O=C(OCCN1C(=O)c2cccc3c(N4CCOCC4)ccc(c23)C1=O)c1ccc(Cl)cc1Cl	-3	-15%	5%	2%	3%	-98*
Cc1cccc(N(C(=O)Cn2nnc3ccccc32)C(C(=O)NC(C)(C)C)c2ccsc2)c1 (stereo not given)	-4	-4%	11%	1%	3%	-94*
Nc1nc(=O)n(C2OC(CO)C(O)C2O)cc1Cl (stereo not given)	-3	-5%	5%	-1%	6%	/
Cn1ncc([N+](=O)[O-])c1C(=O)Nc1nccs1	-5	?	0%	-2%	1%	-105*
O=c1c(-c2ccccc2)nc2cncnc2n1Cc1ccccc1Cl	/	-15%	-2%	-6%	0%	/
CCOC(=O)Cc1csc(NC(=O)c2sc3nc4c(C)cc(C)cc4cc3c2N)n1	-4	-15%	?	?	5%	?
COCC(C)NCc1ccc(OC)c(Br)c1 (stereo not given)	4	/	?	/	-11%	/
COCCCN=C(c1ccco1)n1c(=S)nc(-c2ccco2)n(CCCOC)c1=S	-2	28µM*	3.5µM*	-18%	0%	?
Fc1cccc(NC(=S)NCc2ccccn2)c1	-1	?	?	-5%	-4%	-91*
Cc1cc2cc3c(cc2nc1SCC(=O)N1c2ccccc2CC1C)OCO3 (stereo not given)	-12	-30%	-2%	-6%	1%	-100*
N#C/C(Cn1c[n+](NC(=O)Nc2ccccc2)cn1)=N/O	-6	-8%	32µM*	-11%	-8%	16
O=C(CSc1nc2ccccc2n1CCc1ccccc1)c1ccc(O)c(O)c1	-3	/	14µM*	/	-7%	/
CC(=O)OCC(=O)[C@@]1(O)[C@H](C)C[C@@H]2[C@H]3CCC4=CC(=O)C=C[C@]4(C)[C@]3(F)[C@@H](O)C[C@@]21C	2	0%	-2%[20.9 µM]	-2%[25.6 µM]	1%[29.1 µM]	/
NC(=O)c1c(N)sc2c1CCCC2	-11	32µM*	13µM*	-25%	-6%	16
CCOC(=O)CSc1nnc(CNC(=O)c2ccc(OC)cc2)n1Cc1ccccc1	1	-7%	-7%	-3%	12%	13
CC(=O)Nc1ccccc1OCC(=O)c1ccc2c(c1)OCO2	-10	/	3%	-11%	3%	9
CCOc1cc(C2C3=C(CCCC3=O)N(C)C3=C2C(=O)CCC3)cc(Cl)c1O	2	-18%	-4%	-5%	-1%	-100*
COC(=O)c1c(-c2ccco2)csc1NC(=O)C1CC=CCC1C(=O)O (stereo not given)	2	/	13µM*	-25%	1%	-29
O=C(CSc1nnc(-c2ccc(F)cc2)o1)N1CCN(C(=O)c2ccco2)CC1	6	-3%	-11%	-2%	-1%	-14
SMILES	GLA inh pH 4.5	HPGD inh	ALDH1A1 inh	ALOX12 inhib	GLA spleen mod	PNC inhibitor
COc1ccc(C2Nc3ccccc3C(=O)N2Cc2ccco2)cc1COc1ccc(F)cc1 (stereo not given)	0	?	2.5µM*	-7%	6%	141
O=c1oc2cc(Oc3ccc(C(F)(F)F)cc3[N+](=O)[O-])ccc2c2c1CCC2	6	?	16µM*	1%	15%	25
S=C(NCc1cccnc1)NCc1cccnc1	0	/	17%	/	-22%	/
CCOC(=O)c1cc(C)sc1NC(=O)C(c1ccccc1)c1ccccc1	7	-29%	10%	-1%	-8%	9
C/C=C/C(=O)C[C@H]1CC[C@@H](C)[C@@H](CCO)O1	-10	-2%	?	/	1%	/
Cc1nnc(SCC(=O)Nc2ccc3c(c2)OCO3)[nH]c1=O	-1	/	0%	/	3%	/
CCOC(=O)c1sc(=S)n(-c2ccc(C)cc2)c1N	-19	/	14µM*	/	-8%	/
CC(/C=N/NC(=O)CSc1ccccn1)=C\c1ccc(C(C)C)cc1	-8	-28%	25µM*	4%	4%	6
C=CCC(C)(O)c1ccc(OC)cc1 (stereo not given)	-4	-9%	-1%	/	0%	/
CN(C)c1ccc(/C=C(/NC(=O)c2ccccc2)C(=O)N/N=C/c2ccc([N+](=O)[O-])c(O)c2)cc1	-28	16µM*	4µM*	-3%	9%	39
COc1cc(NC(=O)c2ccc3c(SCC(=O)O)c4c(nc3c2)CCCC4)cc(OC)c1OC	5	/	10µM*	/	7%	/
CCc1cccc(CC)c1NC(=S)Nc1ccccc1	6	/	3%	/	4%	/
O=C(COc1ccc2oc(-c3ccccc3)cc(=O)c2c1)Nc1ccccc1	3	-14%	7%	-1%	-7%	-112*
O=C(COc1ccc(S(=O)(=O)N2CCc3ccccc32)cc1Cl)NCc1ccccn1	-5	-5%	14µM*	-3%	-16%	?
O=C(NCc1ccccc1)C1=C[C@H](c2ccc(Br)cc2)C[C@H](OCc2ccc(CO)cc2)O1	-7	/	?	/	-6%	/
CC(C)(C)OC=O	/	-16%	6%	3%	1%	/
CCOC(=O)c1[nH]nc(-c2cc(CC)c(O)cc2O)c1-c1cscn1	1	-8%	8.9µM*	-19%	-8%	-17
COC(=O)c1ccccc1SC1CC(=O)N(c2ccccc2)C1=O (stereo not given)	21	14µM*	?	6%	-10%	?
Cc1cc2cc(CNC(=O)c3ccco3)ccc2n1C	3	/	/	/	-8%	/
C/C(CCC(=O)OC[C@@H]1O[C@H](C#Cc2ccccc2)C=C[C@@H]1Oc1ccc(C)cc1)=N/O[C@@H](C)c1cn([C@H]2COC[C@H]2O)nn1	/	/	-4%[13.5 µM]	/	6%[17.5 µM]	/
